# ± gives the standard deviation of the averaged measurements. The full ranking holds about 33,000 sequences; the median of “E-score (dimensionless, -0.5 to 0.5)” is about -0.046, and the highest 2% start at about 0.36. The sample as a whole holds a higher share of the highest values than the screen did.
# Test system: T1, SpTbr T-box DNA-binding domain (GST fusion)
# T1 sequence: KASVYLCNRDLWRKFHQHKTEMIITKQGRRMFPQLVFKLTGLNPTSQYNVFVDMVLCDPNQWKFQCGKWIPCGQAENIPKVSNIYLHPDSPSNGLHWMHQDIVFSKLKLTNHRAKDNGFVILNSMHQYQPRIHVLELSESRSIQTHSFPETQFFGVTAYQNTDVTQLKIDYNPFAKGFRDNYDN
# Assay: PBM E-score of 8-mer (E-score (dimensionless, -0.5 to 0.5)); Tbr is Tbrain of the sea star Patiria miniata (Pm) or the sea urchin Strongylocentrotus purpuratus (Sp); higher = stronger binding preference
# Settings: the construct has about 5 more residues each side
# How it was run: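 Expression of GST-fused Tbr T-box DNA-binding domains, each holding the full T-box plus roughly five flanking residues, was carried out in BL21 E. coli at 20 °C, with purification by glutathione affinity chromatography. Universal Agilent arrays made double-stranded by primer extension were incubated with the protein at 200 nM in PBS (pH 7.5), then scanned and quantified. All ungapped 8-mers were scored from probe intensities, and each received an enrichment E-score from the Universal PBM Analysis Suite, averaged over duplicate arrays.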
row,Sequence,PBM E-score of 8-mer
1,ATCACACA,0.425 ± 0.017
2,ACGCCACT,0.285 ± 0.013
3,GATCACAC,0.479 ± 0.01
4,CCTTTGAG,-0.17 ± 0.018
5,ACACCCTA,0.371 ± 0.01
6,ACTGTTAT,0.152 ± 0.032
7,CTCGTCAA,0.201 ± 0.0083
8,AATCTCAT,-0.0127 ± 0.017
9,GTTTGACA,0.332 ± 0.036
10,AGGGTGTC,0.401 ± 0.015
11,GCTACTAC,0.013 ± 0.035
12,GCTGCGAC,0.137 ± 0.059
13,AGACTTTG,-0.0212 ± 0.042
14,GGAGCGCC,0.0178 ± 0.0015
15,CCACGTGC,0.114 ± 0.074
16,CTCGGGCC,-0.167 ± 0.0065
17,CGCCACAA,0.0762 ± 0.081
18,ATGTTATA,-0.0933 ± 0.013
19,ATCGCGAT,0.364 ± 0.011
20,GGAGGTCA,0.0169 ± 0.067
21,AGATTCCG,-0.0246 ± 0.022
22,CGCGAGCA,0.275 ± 0.036
23,AATCGCGT,0.194 ± 0.039
24,GAGTATGA,-0.047 ± 0.066
25,AGGTGTAT,0.281 ± 0.011

row,Sequence,PBM E-score of 8-mer
1,TATATCAA,-0.174 ± 0.03
2,ATCCAGAG,-0.25 ± 0.021
3,CGTAGGAA,-0.00351 ± 0.079
4,ATGTGCTG,0.161 ± 0.0054
5,AGGTGGCG,0.401 ± 0.011
6,ATATCCAT,-0.037 ± 0.059
7,GCGTGTAA,0.0697 ± 0.022
8,GGCGCGCA,0.153 ± 0.047
9,AAGGTGGG,0.242 ± 0.042
10,AGGTGATA,0.428 ± 0.015
11,AATGGCCT,-0.0378 ± 0.026
12,CCTGACAA,0.153 ± 0.0094
13,GCCAGCGA,0.164 ± 0.098
14,AACACGTT,0.367 ± 0.044
15,GCACGCGC,0.216 ± 0.095
16,AGTTGCTA,0.239 ± 0.042
17,GAGCTTCC,-0.129 ± 0.05
18,CACTCTCC,0.0753 ± 0.021
19,ACTTCTAC,0.037 ± 0.013
20,AATGCGAT,0.0396 ± 0.031
21,ACACCACA,0.364 ± 0.017
22,TGCAAGAA,-0.0626 ± 0.014
23,CAACCTAG,-0.0248 ± 0.069
24,TAAAGAAA,-0.13 ± 0.11
25,CGCAACAC,0.306 ± 0.024

row,Sequence,PBM E-score of 8-mer
1,AACTGGTG,0.188 ± 0.02
2,AGAGGGAA,-0.179 ± 0.028
3,GATTGTCA,0.248 ± 0.0068
4,AGACACTC,0.129 ± 0.029
5,TAACCCTA,-0.15553 ± 2.1e-05
6,ACTTGACT,0.0832 ± 0.1
7,ACGTGGGC,-0.0975 ± 0.06
8,AGGTGGTC,-0.117 ± 0.11
9,ACCTACTA,0.17 ± 0.057
10,GTCGCGAC,0.362 ± 0.019
11,ACCTGTCG,0.37 ± 0.011
12,AGCGTGAT,0.28 ± 0.022
13,CCGGACGA,-0.223 ± 0.017
14,TCACCTGA,0.3337 ± 0.0032
15,CGAGTAGC,0.0635 ± 0.0055
16,ACTAGGTC,-0.14 ± 0.024
17,CTGTTAGA,0.11 ± 0.12
18,AGGACTAT,-0.234 ± 0.035
19,CAAGAACG,-0.267 ± 0.011
20,AGATCTTC,0.0938 ± 0.043
21,AACTGTGC,-0.0399 ± 0.045
22,CTCGCGAC,0.311 ± 0.025
23,GAATTGAA,-0.177 ± 0.099
24,AATTGTTC,0.0645 ± 0.035
25,TGAGCGCA,0.00286 ± 0.049

row,Sequence,PBM E-score of 8-mer
1,CGGAGATA,0.0372 ± 0.0019
2,GACACTGA,0.093 ± 0.019
3,GACCCGTA,-0.0138 ± 0.012
4,CGTCTACA,0.0944 ± 0.046
5,CCTCCACG,0.0268 ± 0.029
6,AGTTCGCC,0.0613 ± 0.039
7,CGCAAGGA,-0.051 ± 0.018
8,AAATGTGC,0.151 ± 0.076
9,ATCGAGAC,0.0132 ± 0.042
10,GTTGTCAA,0.3671 ± 0.0033
11,GTCACAGA,0.0552 ± 0.0087
12,AGGTGACC,0.151 ± 0.0043
13,ATTTGGGC,-0.181 ± 0.017
14,AACGCCTG,0.292 ± 0.006
15,ACACTTAG,0.383 ± 0.038
16,ACTCGACA,0.24 ± 0.029
17,CCTCAGAC,-0.204 ± 0.031
18,AGTACTGA,-0.0534 ± 0.012
19,AACGCCTC,0.35 ± 0.0088
20,ATTTGCAC,0.239 ± 0.043
21,AGTGTTGA,0.351 ± 0.006
22,CGCTTGAC,0.136 ± 0.0033
23,ATTCGCAA,0.29 ± 0.016
24,CAAGGTGC,0.421 ± 0.0087
25,ACGTGCGG,0.206 ± 0.011

row,Sequence,PBM E-score of 8-mer
1,AGACCTAT,-0.142 ± 0.047
2,ATGTGCGG,0.0899 ± 0.0075
3,AACTTGCG,0.198 ± 0.0091
4,GAGGTGAC,0.429 ± 0.018
5,CTCACACA,0.438 ± 0.0081
6,CCGATCAA,0.0887 ± 0.014
7,GCGCGCGC,0.0386 ± 0.035
8,GGTGTGGA,0.456 ± 0.014
9,CTGCCAAA,0.0249 ± 0.15
10,AGGCGGTG,-0.0537 ± 0.076
11,CAGGTCTA,-0.191 ± 0.055
12,TGTGTTAA,0.407 ± 0.011
13,CTCACCGA,0.0544 ± 0.017
14,CTAGGTGA,0.356 ± 0.026
15,CCTCCTAA,-0.2059 ± 0.001
16,AAGCGATA,0.2613 ± 0.002
17,ATCCAGCC,-0.0901 ± 0.0022
18,ATTTCACG,0.293 ± 0.04
19,ATCTAGAA,-0.151 ± 0.049
20,GGTGTCAA,0.4808 ± 0.0038
21,ATTGTCAA,0.225 ± 0.019
22,TCGTGAAA,0.253 ± 0.054
23,GTGTCATA,0.404 ± 0.022
24,GACGGGCA,-0.2934 ± 0.0011
25,CAGCGCGA,0.199 ± 0.0059

row,Sequence,PBM E-score of 8-mer
1,ATGTCACG,0.204 ± 0.017
2,GTGTGTGA,0.4221 ± 0.003
3,ACACCATA,0.231 ± 0.071
4,CTTCCTCC,-0.204 ± 0.065
5,AGTGACAA,0.397 ± 0.014
6,CCCGACAG,0.0718 ± 0.038
7,AAGACCTC,0.00991 ± 0.032
8,AACACCAC,0.344 ± 0.015
9,GCGTGCGA,0.317 ± 0.025
10,CCACTTCC,0.072 ± 0.0026
11,GCAACACC,0.439 ± 0.0069
12,CCTATCGA,0.042 ± 0.12
13,CTACCGTC,-0.191 ± 0.04
14,GCGCGACA,0.3438 ± 0.0009
15,GGTGCAAC,0.176 ± 0.012
16,CTGACACA,0.356 ± 0.022
17,CGTGTGTA,0.096 ± 0.044
18,CTGACAGC,0.318 ± 0.0042
19,AAATGTGT,0.435 ± 0.0081
20,GACCTCGC,0.0532 ± 0.0042
21,CTCCACAC,0.37 ± 0.0083
22,ACAGTTGA,0.2 ± 0.059
23,CAGATAGA,-0.131 ± 0.025
24,ATGATCAC,0.1861 ± 0.0015
25,ATGCCAAC,0.124 ± 0.0029

row,Sequence,PBM E-score of 8-mer
1,GGCGTGAC,0.388 ± 0.0071
2,AACACATT,0.383 ± 0.024
3,GGTAGGCA,-0.079 ± 0.028
4,ACGCCAAC,0.144 ± 0.021
5,CACCTTGA,0.367 ± 0.042
6,ACTCGCTC,-0.0581 ± 0.083
7,AGATTTCA,-0.0179 ± 0.064
8,CTCCAAGA,-0.0401 ± 0.032
9,GAATAGCA,0.189 ± 0.0036
10,AAGCTTAG,-0.108 ± 0.11
11,GGTGTAAC,0.349 ± 0.014
12,AGGCAGAC,-0.227 ± 0.0024
13,CCACACCG,0.226 ± 0.071
14,ACCGTTCA,0.027 ± 0.023
15,AATCGCGC,0.332 ± 0.01
16,ACTTGCGA,0.388 ± 0.021
17,AAGGTTTG,-0.161 ± 0.046
18,GCTTGACA,0.258 ± 0.034
19,GGGGTACC,-0.1738 ± 0.00025
20,CTTCTCTC,0.08 ± 0.04
21,TCTTGTCA,0.24 ± 0.014
22,CGCGTGAA,0.4208 ± 0.0018
23,ATCACCCG,0.12 ± 0.057
24,CGAGGGCC,-0.127 ± 0.057
25,ATCACCTC,0.387 ± 0.0097

row,Sequence,PBM E-score of 8-mer
1,AGGTGCCC,0.00863 ± 0.0099
2,CTGTCAAC,0.35 ± 0.023
3,ATGTCAGA,-0.15 ± 0.011
4,ATTACTTA,-0.154 ± 0.05
5,ACAAAACA,0.0943 ± 0.064
6,CCCACCTC,0.251 ± 0.043
7,CTGTCAAA,0.249 ± 0.057
8,TAAGAGCA,-0.252 ± 0.049
9,CACACACC,0.454 ± 0.013
10,GGTGTAAA,0.436 ± 0.012
11,CGACACCC,0.416 ± 0.028
12,TATGCGAA,0.131 ± 0.068
13,CTCGTATA,-0.142 ± 0.0069
14,AACGGGAT,-0.0959 ± 0.041
15,AACAGGTG,0.364 ± 0.028
16,TTGTGAAA,0.361 ± 0.04
17,TCGCGCCA,0.384 ± 0.009
18,AGAGGTTC,-0.172 ± 0.065
19,ATGTGTCG,0.385 ± 0.011
20,ATTTCACC,0.0204 ± 0.024
21,ACGAGGTG,0.419 ± 0.019
22,CAGTGTGG,0.243 ± 0.043
23,CCATGGAG,-0.231 ± 0.015
24,TAAGGTAA,-0.107 ± 0.0024
25,GTACTTGA,0.0232 ± 0.044

row,Sequence,PBM E-score of 8-mer
1,CCCACACA,0.199 ± 0.038
2,GACACCAC,0.367 ± 0.039
3,CTATCCTA,-0.171 ± 0.0083
4,CGGGGTGC,0.233 ± 0.02
5,ACAACCCT,0.0805 ± 0.0049
6,AAAGTAGC,-0.0267 ± 0.0034
7,ATCTCCGG,0.0811 ± 0.031
8,CGATAGTA,-0.122 ± 0.091
9,CAGTGCGA,0.386 ± 0.0039
10,GCCTGCAA,-0.0777 ± 0.016
11,AAAAGATA,-0.0313 ± 0.063
12,CACACCGA,0.291 ± 0.036
13,GCTGTGAC,0.161 ± 0.042
14,CAACACGA,0.185 ± 0.0087
15,AGCGTGTC,0.152 ± 0.072
16,GCACCTGA,0.386 ± 0.0077
17,CCCACGTA,-0.0631 ± 0.1
18,AGTGCGAC,0.341 ± 0.024
19,ACTGTCAC,0.35403 ± 0.00029
20,AGCGCGAT,0.276 ± 0.009
21,GTTCAATA,-0.174 ± 0.0066
22,TGCTCACA,0.3801 ± 0.0011
23,CCACCCTC,0.0803 ± 0.068
24,TGTGATAA,0.377 ± 0.017

# Reference: the supplement of paper PMC4166925
